Values without a mark were called inactive. For part of these data: Potency and affinity values are given separately. The source made the active and inactive calls.
Key:
[1] = Ebola virus entry assay, green fluorescence channel
[2] = Ebola virus entry assay, blue channel fluorescence
[3] = Ebola virus entry assay, green fluorescence channel; remark: listed apart in the source
[4] = Ebola virus entry assay, ratio channel readout
[5] = Ebola virus entry assay, blue channel fluorescence; remark: listed apart in the source
[6] = Ebola virus entry assay, ratio channel
[7] = Ebola virus entry assay, reporter ratio channel; AC50: Channel type: primary unless noted; outcome: Channel type: primary unless noted
[8] = Ebola virus entry assay, blue channel (ratio component)
For efficacy in this document: 0% is about no effect.

Row | Structure (SMILES) | efficacy [1] | outcome [2] | outcome [3] | outcome [4] | AC50 [5] | AC50 [6] | AC50 [7] | AC50 [2] | AC50 [4] | outcome [7] | outcome [6] | outcome [5] | outcome [8]
1 | CN1CCN(CCCN2c3ccccc3Sc3ccc(Cl)cc32)CC1 | -144% | inactive | inactive | inactive | 7.08 µM (active) | 3.98 µM (active) | 3.98 µM (active) |  |  |  |  |  | 
2 | COC(=O)[C@H]1[C@H]2C[C@@H]3c4[nH]c5cc(OC)ccc5c4CCN3C[C@H]2C[C@@H](OC(=O)c2cc(OC)c(OC)c(OC)c2)[C@@H]1OC | 32.6% | inactive | inactive | inactive | 31.6 µM (active) | 25.1 µM (active) | 25.1 µM (active) |  |  |  |  |  | 
3 | COc1cc2nc(N3CCN(C(=O)C4COc5ccccc5O4)CC3)nc(N)c2cc1OC (stereo not given) | 97.9% | inactive | inactive | inactive | 15.8 µM (active) | 15.8 µM (active) | 15.8 µM (active) |  |  |  |  |  | 
4 | Clc1ccc2c(c1)C(N1CCNCC1)=Nc1ccccc1O2 | 94.9% |  | inactive |  | 14.1 µM (active) | 10 µM (active) | 10 µM (active) | 14.1 µM (active) | 12.6 µM (active) |  |  |  | 
5 | CCCSc1ccc2nc(NC(=O)OC)[nH]c2c1 | 60.2% | inactive | inactive | inactive | 3.16 µM (active) | 3.98 µM (active) |  |  |  | inactive [Channel type: confirmation] |  |  | 
6 | CN1CCC[C@@H]1CCO[C@](C)(c1ccccc1)c1ccc(Cl)cc1 | -151% |  | inactive |  | 1.78 µM (active) | 1.41 µM (active) | 1.41 µM (active) | 3.55 µM (active) | 3.17 µM (active) |  |  |  | 
7 | CN(C)CCCN1c2ccccc2Sc2ccc(Cl)cc21 | -179% |  | inactive | inactive | 14.1 µM (active) | 3.98 µM (active) | 3.98 µM (active) | 10 µM (active) |  |  |  |  | 
8 | CC12CC3CC(C)(C1)CC(N)(C3)C2 | 58.3% | inactive | inactive | inactive | 14.1 µM (active) | 14.1 µM (active) | 14.1 µM (active) |  |  |  |  |  | 
9 | COCCCC/C(=N\OCCN)c1ccc(C(F)(F)F)cc1 | 124% | inactive | inactive | inactive | 15.8 µM (active) | 14.1 µM (active) | 14.1 µM (active) |  |  |  |  |  | 
10 | CN1CCN(C2=Nc3cc(Cl)ccc3Nc3ccccc32)CC1 | 95.2% | inactive | inactive | inactive | 15.8 µM (active) | 14.1 µM (active) | 14.1 µM (active) |  |  |  |  |  | 
11 | COc1ccc([C@@H]2Sc3ccccc3N(CCN(C)C)C(=O)[C@@H]2OC(C)=O)cc1 | 53.7% | inactive | inactive | inactive | 28.2 µM (active) | 25.1 µM (active) | 25.1 µM (active) |  |  |  |  |  | 
12 | CN(C)CCC[C@@]1(c2ccc(F)cc2)OCc2cc(C#N)ccc21 | 55% | inactive | inactive | inactive | 39.8 µM (active) |  | 39.8 µM (active) |  |  |  | inactive |  | 
13 | C[C@@H](O)[C@H]1C(=O)N2C(C(=O)O)=C(S[C@@H]3CN[C@H](CNS(N)(=O)=O)C3)[C@H](C)[C@H]12 | 41.5% | inactive | inactive | inactive |  |  | 25.1 µM (active) |  |  |  | inactive | inactive | inactive
14 | Cc1nc(Nc2ncc(C(=O)Nc3c(C)cccc3Cl)s2)cc(N2CCN(CCO)CC2)n1 | 82.9% | inactive | inactive | inactive | 8.91 µM (active) | 7.94 µM (active) | 7.94 µM (active) |  |  |  |  |  | 
15 | CN1CCC(=C2c3ccccc3C=Cc3ccccc32)CC1 | 67.2% | inactive | inactive | inactive | 11.2 µM (active) | 10 µM (active) | 10 µM (active) |  |  |  |  |  | 
16 | Cc1ccsc1C(=CCCN1CCC[C@@H](C(=O)O)C1)c1sccc1C | 57.2% | inactive | inactive | inactive | 35.5 µM (active) | 20 µM (active) | 20 µM (active) |  |  |  |  |  | 
17 | COc1cc(NCc2ccc3nc(N)nc(N)c3c2C)cc(OC)c1OC | 44.2% | inactive | inactive | inactive | 35.5 µM (active) | 28.2 µM (active) | 28.2 µM (active) |  |  |  |  |  | 
18 | C[C@@H](O[C@H]1OCCN(Cc2n[nH]c(=O)[nH]2)[C@H]1c1ccc(F)cc1)c1cc(C(F)(F)F)cc(C(F)(F)F)c1 | 67.5% | inactive | inactive | inactive | 28.2 µM (active) | 28.2 µM (active) | 28.2 µM (active) |  |  |  |  |  | 
19 | CCCNCC(O)COc1ccccc1C(=O)CCc1ccccc1 (stereo not given) | 86.9% |  | inactive |  | 8.91 µM (active) | 7.94 µM (active) |  | 11.2 µM (active) | 8.92 µM (active) | inactive [Channel type: confirmation] |  |  | inactive
20 | CCN(CC)CCOC(=O)C1(C2CCCCC2)CCCCC1 | 45% | inactive | inactive | inactive | 12.6 µM (active) | 10 µM (active) | 10 µM (active) |  |  |  |  |  | 
21 | COCCCOc1cc(C[C@@H](C[C@H](N)[C@@H](O)C[C@H](C(=O)NCC(C)(C)C(N)=O)C(C)C)C(C)C)ccc1OC | 31.8% | inactive | inactive | inactive |  |  |  |  |  | inactive | inactive | inactive | inactive
